Source: PubChem BioAssay (National Center for Advancing Translational Sciences (NCATS))
Tau fibril ThT = tau fibrillization inhibition (ThT binding); P10636; recombinant tau K18 P301L, heparin-induced fibrillization, ThT fluorescence; Potency, µM (series often up to 57.4 µM), for inactives: top-dose activity, negative = inhibition, usual class: inhibitors; actives 2.1% (n = 270,000); AID 1460; further: nearly all actives have a fitted effect of over 55% in size
Target sequence (P10636 561-689 P618L limits assumed): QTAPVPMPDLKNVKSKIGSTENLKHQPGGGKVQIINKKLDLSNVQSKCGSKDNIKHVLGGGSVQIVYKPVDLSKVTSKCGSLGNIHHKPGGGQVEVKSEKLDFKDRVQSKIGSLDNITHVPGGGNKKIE
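Tau K18 P301L fragment (15 uM unlabeled plus 0.24 uM Alexa 594-labeled) in 100 mM sodium acetate pH 7 with compound, fibrillization induced by 20 uM heparin for 6 hr at 37 C. Thioflavin T (30 uM) added, fluorescence read after 1 hr (ex 450, em 510 nm).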
NPSR antagonist = antagonists of human neuropeptide S receptor cAMP signaling; Q6W5P4; CHO-NPSR cells, cAMP TR-FRET, antagonist mode; Potency, µM (series often up to 38.3 µM), without a hit: at the highest dose activity change, negative = inhibition, usual class: inhibitors; actives 1% (n = 220,000); AID 1461; further: nearly all actives have a fitted effect of over 50% in size
HPGD inh = inhibitors of human 15-hydroxyprostaglandin dehydrogenase (HPGD) | P15428 | purified HPGD, NADH fluorescence kinetic, PGE2 substrate | Potency, µM, for inactives: at the top dose activity change, negative = inhibition, hits mostly inhibitors | actives 4.3% (n = 150,000) | AID 894; active means well fitted inhibition curve with a large enough effect, not every such curve was filed as active; inconclusive means small, poorly fitted or top-dose-only effect, or another doubt; inactive means no such curve, though single readings can be large or run the other way
Target sequence (P15428 whole entry, looked up): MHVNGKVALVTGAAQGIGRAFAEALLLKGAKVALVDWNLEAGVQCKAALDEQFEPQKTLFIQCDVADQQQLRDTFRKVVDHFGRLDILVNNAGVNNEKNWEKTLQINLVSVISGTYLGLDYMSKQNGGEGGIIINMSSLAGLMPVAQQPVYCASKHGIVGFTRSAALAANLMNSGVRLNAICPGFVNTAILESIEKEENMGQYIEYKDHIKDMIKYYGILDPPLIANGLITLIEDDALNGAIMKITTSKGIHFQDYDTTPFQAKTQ
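NADH formation kinetics: reaction with 30 uM PGE2 and 1 mM NAD+ (final), 20 nM enzyme, Tris-HCl pH 8 with Tween 20, after 15 min compound preincubation at room temperature. Fluorescence change, last versus first of five reads.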
Tau fibril FP = blocks human tau fibril formation measured by polarization; P10636; AID 1468; actives 0.39% (n = 280,000); K18 P301L tau heparin fibrillization, Alexa594 FP, 6 h; Potency, µM (titrated, usually from 57.7 µM), for inactives: top-dose activity, negative = inhibition, actives largely listed as inhibitors; further: nearly all actives have a fitted effect of over 55% in size
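Steps: dispense K18 P301L tau (15 uM plus 0.24 uM Alexa 594 tracer, final) in pH 7 sodium acetate; add compound; add heparin (20 uM final); incubate 6 hr, 37 C; add ThT (30 uM final); after 1 hr ambient, read FP.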
Tau fluor cs = counter-screen for tau fibril formation inhibitors; AID 1463; tau K18 P301L Alexa594 fluorescence, heparin fibrillization; Potency, µM (titrated, usually from 57.7 µM), for inactives: at the top dose activity change, negative = decrease; actives 0.93% (n = 280,000); further: nearly all actives have a fitted effect of over 55% in size
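Human tau K18 P301L (15 uM unlabeled, 0.24 uM Alexa 594-labeled) in 100 mM sodium acetate pH 7 with 20 uM heparin, 6 hr at 37 C. ThT 30 uM added, 1 hr ambient; Alexa 594 FP and total fluorescence read at 555/632 nm.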
ALDH1A1 inh = blocks purified human ALDH1A1 activity; Purified ALDH1A1, NADH fluorescence, propionaldehyde substrate; Potency, µM (top dose mostly 75.3 µM), without a hit: top-dose activity, negative = inhibition, hits mostly inhibitors; AID 1030; P00352; actives 7.3% (n = 220,000); active means well fitted inhibition curve with a large enough effect, not every such curve was filed as active; inconclusive means small, poorly fitted or top-dose-only effect, or another doubt; inactive means no such curve, though single readings can be large or run the other way;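 further: plate controls were no enzyme wells and a reference inhibitor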
Active calls of the source: *; ? = inconclusive; . = not tested or not shown; [ ] = remark or other dose. Hits are enriched below; roughly 9.5% of the tested compounds scored in any of these assays. Unless noted, the call rests on the fitted dose curve; in most records, active means well fitted curve in the direction sought with a large enough effect; inconclusive means small, poorly fitted or top-dose-only effect, or another doubt; inactive means no such curve, though single readings can be large; an effect the other way counts as inactive or inconclusive. Unless noted, on the % scale 0 is the no-effect control and ±100 the full control effect; potency means the concentration at half of the fitted maximal effect.

SMILES	Tau fibril ThT	NPSR antagonist	HPGD inh	Tau fibril FP	Tau fluor cs	ALDH1A1 inh
CSC1=C(C#N)C(c2ccccc2Cl)C(C(=O)c2cccs2)C(O)(C(F)(F)F)N1 (stereo unspecified)	-13%	-14%	2%	-6%	-23%	-8%
Cn1c(=O)[nH]c(=O)c2c1nc(Br)n2CCCSc1nc2ccccc2o1	-11%	3%[46.1 µM]	22µM*	4%	-4%	?
Cc1ccc(C(=O)O)cc1	.	.	-12%	.	.	?
Cc1ccc(S(=O)(=O)N2CCN(S(=O)(=O)c3ccccc3)C2)cc1	-11%	-10%[46.1 µM]	2%	4%	-14%	-4%
CC(=O)c1ccc(Nc2c3c(nc4ccccc24)CCCC3)cc1	-7%	-29%	.	10%	-10%	.
O=C(CNc1cccc2ccccc12)N/N=C/c1cccc(Oc2ccccc2)c1	?	-12%	-12%	?	7.9µM*[quencher]	-8%
O=C(Nc1ccc(Cl)cc1)N1CCCN(Cc2ccc(F)cc2)C1	3%	?	25µM*	?	-28%	4%
CC(=O)Oc1cc(OC(C)=O)c2c(c1)OC(c1ccc(OC(C)=O)c(OC(C)=O)c1)C(OC(C)=O)C2 (stereo unspecified)	-18%	.	3%	-8%	-11%	4%
Cc1sc2ccc3sccc3c2[n+]1C	25µM*	-13%	.	?	-24%	-98%
CCCNC(=O)OC[C@@H]1O[C@H](CCO/N=C(\C)CCN2CCCCc3nc(C)c(C)cc32)C=C[C@@H]1Oc1ccc(OC)cc1	-4%[11.5 µM]	.	.	2%[11.6 µM]	-7%[11.6 µM]	-8%[13.5 µM]
COCc1cc(Sc2ccc(Br)cc2)nc(-c2ccccc2)n1	-15%	-10%[46.1 µM]	-1%	-13%	-12%	-1%
CCC1CCc2c(sc(NC(=O)C3CC=CCC3C(=O)O)c2C#N)C1 (stereo unspecified)	?	-39%	32µM*	8%	-11%	1.8µM*
Cc1ccc(NC(=O)CCC(=O)c2cccs2)cc1	-11%	14%[46.1 µM]	-11%	4%	-5%	?
CC[C@H](C)[C@@H](NC(=O)O[C@@H]1C(=O)c2ccc(OC)cc2O[C@H]1c1ccc2c(c1)OCO2)C(=O)OC	-8%	.	0%	3%	-10%	?
CCOC(=O)/C(=N\Nc1ccccc1)c1csc(Nc2ccc(C)cc2)n1	?	-25%[46.1 µM]	-16%	8%	7.1µM*[quencher]	0%
CCN(CC)C(=O)CSc1nc(N)c(C(=O)Nc2ccc(OC)cc2)s1	-5%	4%	-19%	15%	-3%	?
COc1ccc(CC(=O)Nc2cc(-c3cn4cccnc4n3)ccc2OC)cc1	5%	.	.	10%	-6%	.
CC1(c2ccccc2)NC(=O)N(CCOc2ccccc2)C1=O (stereo unspecified)	-3%	-26%[46.1 µM]	1%	0%	-7%	22µM*
CN(C)/C=C/C(=O)c1cnc(-c2ccccc2Cl)s1	?	-8%	.	6%	-3%	7.1µM*
CC(=O)c1cccc(NC(=O)Cn2nc(-c3ccc(Cl)cc3)ccc2=O)c1	7%	1%	.	-13%	-10%	7.9µM*
O=C(COc1ccc(Cl)cc1)N1CCN(c2ccc([N+](=O)[O-])c(N3CCCCC3)c2)CC1	?	-35%[46.1 µM]	-9%	11%	-21%	2.5µM*
Cc1cccc(N=C2NN=C(c3ccc4c(c3)OCCO4)CS2)c1	11µM*	-18%[46.1 µM]	-14%	-12%	?	?
COc1cc(OC)cc(C(=O)Nc2ccc3nc4c(c(Nc5ccc(OC)c(OC)c5)c3c2)CCCC4)c1	32µM*	.	.	?	18µM*[quencher]	.
Cc1ccc(C)c(NS(=O)(=O)c2cc(C(=O)O)ccc2Cl)c1	.	.	-5%	.	.	-4%
COc1ccc2c(c1)OCc1c-2oc2cc(OC)ccc12	8.9µM*	.	-5%	?	?	-4%
SMILES	Tau fibril ThT	NPSR antagonist	HPGD inh	Tau fibril FP	Tau fluor cs	ALDH1A1 inh
COc1cc(C2C(C#N)=C(C)NC3=C2C(=O)c2ccccc23)cc(OC)c1OC (stereo unspecified)	?	?	-6%	-4%	-30%	3%
C=CCn1c(C(c2ccccc2)c2ccccc2)n[nH]c1=S	8%	-5%	25µM*	1%	15%	6%
OCCN1CCN(C(c2cccs2)c2ccc3cccnc3c2O)CC1 (stereo unspecified)	?	10µM*	3.5µM*	?	-16%	1.3µM*
O=C1CC(SC2=NCCS2)C(=O)N1c1ccc(Cl)cc1 (stereo unspecified)	-3%	14%	-14%	1%	-8%	?
COC(=O)c1sc2nc(C)c([N+](=O)[O-])c(C)c2c1N	3.2µM*	2%	-13%	-3%	-25%	6%
COc1cccc(NC(=S)/C(=C(\[O-])c2ccc([N+](=O)[O-])cc2)[n+]2ccccc2)c1	?	-7%	.	2%	-20%	13µM*
COc1ccccc1-c1cc(C(=O)NCc2ccco2)no1	-6%	-14%[46.1 µM]	20µM*	3%	-15%	-14%
CCOC(=O)CNC(=O)C1CCCN(c2ncccn2)C1 (stereo unspecified)	3%	-6%[46.1 µM]	-19%	0%	3%	-9%
C=C1C(C(=O)N2CCOCC2)C1C(=O)N1CCOCC1 (stereo unspecified)	-3%	0%[46.1 µM]	1%	2%	6%	8%
COc1ccc(Cn2c(SCc3ccc(C(=O)NC4CCCCC4)cc3)nc3cccnc32)cc1	1%	.	.	-3%	4%	.
O=C(CCl)Nc1ccc(N2CCCCCC2)cc1	?	-21%	.	0%	?	2.2µM*
COc1cc(/C=N/N=C(/N)c2nonc2N)cc(Br)c1OCc1cccc(C)c1	?	?	-12%	28µM*	?	3%
